Screens as filed in PubChem.
YB-1 expression – YB-1 expression inhibition | U2OS, qRT-PCR YB-1 vs CDIP delta delta Cp, 16 h; hits give high values; zero = DMSO, each unit about twofold | delta delta Cp (YB-1 minus CDIP) (no concentration beside the values) | 0.37% of 30,000 active;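 active = delta delta Cp rounded down to an integer at or above 3, about 3 SD of DMSO wells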;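 note: higher means less YB-1 transcript or more CDIP transcript relative to DMSO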
MITF inh – MITF inhibition | TRPM1 promoter luciferase, luminescence, 24 h | inhibition, % (no concentration beside the values) | 0.28% of 37,000 active; in the data active = inhibition above about 85%; inconclusive = no clear call, values can overlap the other calls; inactive = below about 68%;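 note: human melanocyte line stably carrying TRPM1 promoter luciferase reporter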
Shh pathway inh – blocks Sonic Hedgehog signaling | 2.1% of 22,000 active | Shh-LIGHT2 Gli-luciferase reporter, 30 h | inhibition, % (no concentration beside the values);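 active = mean inhibition across valid replicates above about 65%, limit read from the data; inconclusive = mean under the limit, yet half or more replicates past it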;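 note: pathway switched on by Shh-conditioned medium diluted 1 in 25 in low serum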
Starred values were filed as active, the others as inactive; ? = inconclusive; . = no result shown. The full list was thinned out, with hits kept by preference.

SMILES | YB-1 expression | MITF inh | Shh pathway inh
CCOC(=O)C1CCN(C(c2cccc(Cl)c2)c2c(NC(C)=O)sc3c2CCCC3)CC1 (stereo not given) | -0.29 | 24 | 20
C[C@@H]1CN([C@H](C)CO)C(=O)Cc2cc(NC(=O)Nc3ccc4c(c3)OCO4)ccc2O[C@@H]1CN(C)Cc1ccc2c(c1)OCO2 | 0.58 | -2 | 72*
COc1ccc2c(c1)CCC1C2CCC2(C)C(=O)CCC12 (stereo not given) | -0.59 | -36 | 16
O=C(N/N=C/c1cc(Cl)cc(Cl)c1O)c1ccccn1 | -0.38 | . | .
C[C@H](CO)N1C[C@H](C)[C@H](CN(C)S(=O)(=O)c2ccc(Cl)cc2)Oc2c(NC(=O)c3ccncc3)cccc2C1=O | -1.3 | -10 | 111*
C[C@@H]1CCCCO[C@H](CN(C)C(=O)Nc2ccc(C(F)(F)F)cc2)[C@@H](C)CN([C@H](C)CO)C(=O)c2cc(NS(=O)(=O)c3cccs3)ccc2O1 | -0.45 | 48 | .
COc1ccccc1NC(=O)C1c2ccccc2Oc2ccccc21 | 0.21 | 7 | .
COC(=O)c1ccc(NC(=O)CC2Sc3ccc(C(F)(F)F)cc3NC2=O)cc1 (stereo not given) | 0.1 | 3 | .
C[N+]1(C)CCCC(OC(=O)C(O)(c2ccccc2)c2ccccc2)C1 (stereo not given) | 8.9* | -4 | -55
Cc1ccc(S(=O)(=O)N(C)C[C@@H]2Oc3c(NC(=O)c4ccc(-c5nccs5)cc4)cccc3C(=O)N([C@H](C)CO)C[C@@H]2C)cc1 | 0.25 | 29 | -7
COc1ccc(S(=O)(=O)Nc2ccc3c(c2)CC(=O)N([C@H](C)CO)C[C@@H](C)[C@@H](CN(C)CC2CC2)O3)cc1 | -0.59 | -12 | .
O=c1cc(-c2ccccc2)oc2cc(Cl)cc(Cl)c12 | -0.37 | -3 | -43
N#CN=C(N)c1sc2nc3c(cc2c1N)CCCCC3 | -0.88 | 21 | -148
C[C@@H]1CN([C@@H](C)CO)C(=O)c2cc(NC(=O)Nc3ccc(F)cc3)ccc2O[C@H]1CN(C)C(=O)Nc1ccc(F)cc1 | 0.041 | -10 | -1
CC1CC[C@]2(C(=O)OC3OC(COC4OC(CO)C(O)C(O)C4O)C(O)C(O)C3O)CC[C@]3(C(=O)O)C(=CCC4[C@@]5(C)CC[C@H](OC6OC(C)C(O)C(O)C6O)C(C)(C)C5CC[C@]43C)C2C1C (stereo not given in full) | 0.76 | 18 | 32
COc1ccc(S(=O)(=O)Nc2ccc3c(c2)C(=O)N([C@@H](C)CO)C[C@@H](C)[C@H](CN(C)S(=O)(=O)c2ccc(F)cc2)O3)cc1 | 0.1 | -8 | 10
Cc1ccc(S(=O)(=O)N[C@@H](Cc2ccccc2)C(=O)CCl)cc1 | 0.84 | 83 | 95*
COC(=O)C1=C(Nc2ccc(F)cc2F)CSC1 | -0.19 | -27 | -1
C[C@@H]1CCCCO[C@H](CN(C)C(=O)Nc2ccccc2)[C@@H](C)CN([C@H](C)CO)C(=O)c2cc(NC(=O)c3ccccc3)ccc2O1 | 4.4* | -8 | 9
C/C=C(\C)C(=O)OC1C(OC(=O)/C=C(/C)CC(=O)O)C2(CO)C(O)CC3(C)C(=CCC4C5(C)CCC(OC6OC(C(=O)O)C(O)C(OC7OC(C)C(O)C(OC8OC(CO)C(O)C(O)C8O)C7O)C6O)C(C)(C)C5CCC43C)C2CC1(C)C (stereo not given) | 0.75 | 98* | 97*
C[C@H](CO)N1C[C@H](C)[C@H](CN(C)S(=O)(=O)c2cccs2)Oc2ncc(C#Cc3ccccc3)cc2C1=O | 0.029 | . | .
C=CCNC(=O)[C@@H]1[C@H]2C(=O)O[C@H](c3ccccc3)[C@H](c3ccccc3)N2[C@H](c2ccccc2OCCO)[C@@]12C(=O)Nc1ccc(C#CCCO)cc12 | -0.086 | . | .
Nc1ccc(S(=O)(=O)C(F)(F)F)cc1 | -0.41 | -16 | -3
Cc1cccc(NC(=O)C2Sc3nnc(-c4ccccc4)n3NC2c2ccccc2)c1 (stereo not given) | 0.05 | 59 | 19
CC(=O)[C@@]1(O)CCC2C3CCC4=CC(=O)CC[C@]4(C)C3CC[C@@]21C (stereo not given in full) | -0.061 | 12 | 32
SMILES | YB-1 expression | MITF inh | Shh pathway inh
CC(C)NC(=O)N(C)C[C@H]1Oc2c(NS(=O)(=O)c3cn(C)cn3)cccc2C(=O)N([C@H](C)CO)C[C@@H]1C | -0.51 | -4 | -19
CC(C)(CCO[C@@H]1O[C@H](CO[C@@H]2OC[C@@H](O)[C@H](O)[C@H]2O)[C@@H](O)[C@H](O)[C@H]1O)C[C@@H]1C(C(=O)O)=CC[C@]2(C(=O)O)C1=CCC1[C@@]3(C)CC[C@H](O[C@@H]4O[C@H](CO[C@@H]5O[C@H](CO)[C@@H](O)[C@H](O)[C@H]5O)[C@@H](O)[C@H](O)[C@H]4O)C(C)(C)C3CC[C@]12C (stereo not given in full) | 0.17 | . | 106*
COc1cc(COc2ccc3c4c(c(=O)oc3c2)CCC4)cc(OC)c1OC | 0.04 | 11 | -15
C[C@H](CO)N1C[C@H](C)[C@H](CN(C)S(=O)(=O)c2cccs2)Oc2c(NC(=O)c3ccc(-c4nccs4)cc3)cccc2C1=O | -0.53 | 45 | 92*
CC(C)(C)OC(=O)N1C(N)=C(C#N)C2(CCOCC2)c2[nH]c(C(F)(F)F)nc21 | -0.29 | 8 | 11
O=C1C(C=NC(CO)(CO)CO)=C(O)c2ccccc21 | 0.1 | 0 | -19
C[C@@H]1CN([C@H](C)CO)C(=O)c2cccc(NC(=O)c3ccc(-c4nccs4)cc3)c2O[C@H]1CN(C)S(=O)(=O)c1ccc(Cl)cc1 | -0.11 | 8 | 76*
O=c1cc(N2CCOCC2)oc2c(-c3ccccc3)cccc12 | 0.11 | 36 | 71*
CC(C)NC(=O)N(C)C[C@H]1Oc2c(NS(=O)(=O)c3cn(C)cn3)cccc2C(=O)N([C@H](C)CO)C[C@H]1C | 12* | -13 | -60
CC1(C)CC(=O)C=C(SCC(=O)Nc2cc(C(F)(F)F)cc(C(F)(F)F)c2)S1 | -0.025 | 52 | 92*
C=C(C)C(=O)O[C@H]1[C@H]2C(=C)C(=O)O[C@@H]2C[C@@H](C)/C=C/C(=O)[C@](C)(O)[C@@H]1OC(=O)C(=C)C | 0.48 | ? | 3
COc1ccc(NC(=O)Nc2ccc3c(c2)CC(=O)N([C@H](C)CO)C[C@@H](C)[C@H](CN(C)Cc2ccc(C(F)(F)F)cc2)O3)cc1 | -0.18 | 5 | -33
C[C@@H]1CCCCO[C@H](CN(C)C(=O)Nc2ccc(C(F)(F)F)cc2)[C@@H](C)CN([C@H](C)CO)C(=O)c2cc(NS(=O)(=O)c3ccc(F)cc3)ccc2O1 | -0.092 | 41 | 31
C[C@H](CO)N1C[C@H](C)[C@H](CN(C)S(=O)(=O)c2cccs2)Oc2ncc(C#CC(C)(C)O)cc2C1=O | 9.9* | . | .
Cc1nnc(SCC(=O)Nc2cccc(C(F)(F)F)c2)s1 | . | -16 | .
C=C1C(=O)OC2CC(C)C3(/C=C/C(C)=O)OC3CC12 (stereo not given) | -0.2 | -7 | -15
O/N=C(\Cn1cncn1)c1ccc(Cl)cc1Cl | 0.16 | -3 | -6
CCOc1ccc(S(=O)(=O)Nc2nc3ccccc3nc2Nc2ccccc2)cc1 | -0.25 | 1 | ?
COc1ccc(-n2nc3cc(C)c(NC(=O)COc4ccc(Cl)cc4Cl)cc3n2)cc1 | . | -13 | .
COc1ccc(CN(C)C[C@@H]2Oc3ccc(NC(=O)NC4CCCCC4)cc3CC(=O)N([C@H](C)CO)C[C@H]2C)cc1 | 6.7* | 7 | -16
c1ccc(CSc2nccc(-c3ccc4c(c3)CCO4)n2)cc1 | 0.34 | -28 | -12
Cc1cc(C(=O)Nc2cccc3c2O[C@@H](CN(C)S(=O)(=O)c2cccs2)[C@@H](C)CN([C@@H](C)CO)C3=O)n(C)n1 | 0.72 | -12 | 6
C=CCNc1sc(N)c(C#N)c1C(=O)c1ccc(Br)s1 | 0.33 | 0 | -10
C[C@@H]1CN([C@H](C)CO)C(=O)c2cccc(NC(=O)c3ccc(-c4nccs4)cc3)c2O[C@@H]1CN(C)Cc1ccc(Oc2ccccc2)cc1 | -0.41 | 21 | 71*
